Inconclusive results are not listed. Calls of active or inactive are those of the source. Unless noted, calls follow the shape of the dose curve; as a rule, active = well fitted curve in the direction sought with a large enough effect; inconclusive = small, poorly fitted or top-dose-only effect, or another doubt; inactive = no such curve, though single readings can be large; an effect the other way counts as inactive or inconclusive.
Columns and labels:
[1] = qHTS for Inhibitors of Plasmodium falciparum (DD2) proliferation (AID 504314);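 also: parasite DNA measured by SYBR Green fluorescence after red cell lysis; plate controls were DMSO vehicle for no effect and artemisinin wells for full effect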
Procedure, shortened: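 Quantitative HTS growth inhibition: SYBR Green I binding to parasite DNA after 72 h drug exposure of infected erythrocytes (0.3% parasitemia, 2.5% hematocrit). Signals normalized per plate to inhibitor and vehicle wells.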

[2] = qHTS for Inhibitors of Plasmodium falciparum (GB4) proliferation (AID 504315);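 also: 0% = DMSO vehicle and -100% = 0.29 µM artemisinin control; nearly all actives have a fitted effect of over 50% in size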
Procedure, shortened: (§1)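 Erythrocytes infected with P. falciparum line (0.3% parasitemia, 2.5% hematocrit final) incubated with compounds 72 h at 37 °C, 5% CO2; SYBR Green lysis buffer added, fluorescence read next day. Normalized to 0.29 uM artemisinin and DMSO.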

[3] = qHTS for Inhibitors of Plasmodium falciparum (7G8) proliferation (AID 504316);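 also: series mostly up to about 6.7 µM; 0% = DMSO vehicle and -100% = 0.29 µM artemisinin full kill; nearly all actives have a fitted effect of over 65% in size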
Procedure, shortened: as §1

[4] = qHTS for Inhibitors of Plasmodium falciparum (HB3) proliferation (AID 504318);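 also: 0% = DMSO vehicle and -100% = artemisinin control; nearly all actives have a fitted effect of over 60% in size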
Procedure, shortened: as §1

[5] = qHTS for Inhibitors of Plasmodium falciparum (CP250) proliferation (AID 504320);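 also: plate controls were DMSO vehicle for no effect and 0.29 µM artemisinin control for full effect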
Procedure, shortened: as §1

[6] = target: Atrial natriuretic peptide receptor 1 (Homo sapiens) (UniProt P16066); assay: Natriuretic polypeptide receptor (hNpr1) antagonism - Pilot CMLD screen (AID 1347052; calls by dose curve;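 also: HEK293 cells with hNpr1 stimulated by hNppA peptide at 0.1 nM; cGMP level read as GloSensor luciferase luminescence after agonist stimulation; series mostly up to about 9.2 µM; % is scaled to controls: 0 for no effect and ±100 for the full control effect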)
Sequence of Atrial natriuretic peptide receptor 1 (Homo sapiens) (P16066 whole entry, looked up): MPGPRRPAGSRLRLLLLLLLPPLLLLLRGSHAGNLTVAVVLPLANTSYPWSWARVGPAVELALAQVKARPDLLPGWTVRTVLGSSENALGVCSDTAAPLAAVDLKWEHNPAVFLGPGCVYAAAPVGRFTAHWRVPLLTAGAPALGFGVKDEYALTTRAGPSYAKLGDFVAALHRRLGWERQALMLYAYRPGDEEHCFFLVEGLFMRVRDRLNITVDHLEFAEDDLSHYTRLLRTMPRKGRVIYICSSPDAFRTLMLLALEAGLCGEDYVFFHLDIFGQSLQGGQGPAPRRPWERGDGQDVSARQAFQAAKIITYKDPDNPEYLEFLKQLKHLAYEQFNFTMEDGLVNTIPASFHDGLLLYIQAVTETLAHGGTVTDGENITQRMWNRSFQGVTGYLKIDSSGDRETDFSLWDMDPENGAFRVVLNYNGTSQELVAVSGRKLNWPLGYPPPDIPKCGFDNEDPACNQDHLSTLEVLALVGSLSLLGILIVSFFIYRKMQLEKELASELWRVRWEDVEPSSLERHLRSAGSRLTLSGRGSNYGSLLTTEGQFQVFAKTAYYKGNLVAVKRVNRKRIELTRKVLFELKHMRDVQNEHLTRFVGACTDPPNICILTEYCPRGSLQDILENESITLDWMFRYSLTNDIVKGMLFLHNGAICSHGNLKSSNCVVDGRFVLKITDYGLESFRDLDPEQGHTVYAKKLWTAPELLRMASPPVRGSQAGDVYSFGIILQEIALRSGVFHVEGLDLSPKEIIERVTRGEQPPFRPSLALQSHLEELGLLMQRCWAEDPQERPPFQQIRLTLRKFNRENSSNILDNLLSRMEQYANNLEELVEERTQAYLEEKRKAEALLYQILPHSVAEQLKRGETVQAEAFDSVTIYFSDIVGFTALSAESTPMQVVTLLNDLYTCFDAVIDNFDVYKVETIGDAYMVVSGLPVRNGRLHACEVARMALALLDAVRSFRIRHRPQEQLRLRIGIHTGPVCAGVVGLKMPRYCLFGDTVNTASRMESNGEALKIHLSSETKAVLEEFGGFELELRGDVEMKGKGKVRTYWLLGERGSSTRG

CC#CCN1c2ccccc2[C@]23CCC(=O)N(Cc4cccc(C(F)(F)F)c4)C2=NC(C(=O)OC)=C(C(=O)OC)[C@H]13
inactive: Potency [1] | Potency [2] | Potency [3] | Potency [4] | Potency [5] | Potency [6]

O=C1CCCC=C1C(O)COCc1ccccc1 (configuration not stated)
inactive: Potency [1] | Potency [2] | Potency [3] | Potency [4] | Potency [5] | Potency [6]

COCCN1C(=O)NC(c2ccco2)C(C(=O)OC)=C1C (configuration not stated)
inactive: Potency [1] | Potency [2] | Potency [3] | Potency [4] | Potency [5] | Potency [6]

CC(C)CON=C1C[C@@H](O)[C@@H](O)[C@@H]2[C@H]3C(=O)N(Cc4ccc5c(c4)OCO5)C(=O)[C@@H]3CC[C@H]12
inactive: Potency [1] | Potency [2] | Potency [3] | Potency [4] | Potency [5] | Potency [6]

COc1cccc2c1[C@H](C=Cc1ccccc1)[C@@H]([C@H](O)CO)OC2
inactive: Potency [1] | Potency [2] | Potency [3] | Potency [4] | Potency [5] | Potency [6]

COC(=O)NC(CCc1ccccc1)C(C(C)=O)C(=O)OC (configuration not stated)
inactive: Potency [1] | Potency [2] | Potency [3] | Potency [4] | Potency [5] | Potency [6]

CCCCc1nc2c(c3c1C[C@H](C)OC3)CN(S(=O)(=O)c1ccc(C)cc1)CC2
inactive: Potency [1] | Potency [2] | Potency [3] | Potency [4] | Potency [5] | Potency [6]

COc1ccc2c(c1)CO[C@H]([C@H](O)COC(C)=O)[C@H]2C=Cc1ccccc1
inactive: Potency [1] | Potency [2] | Potency [3] | Potency [4] | Potency [5] | Potency [6]

CCOC(=O)OC[C@H]1O[C@H](C#Cc2ccc(F)cc2F)C=C[C@H]1OC(=O)OCC
inactive: Potency [1] | Potency [2] | Potency [3] | Potency [4] | Potency [5] | Potency [6]

COC(=O)N[C@H](CC(C)=O)c1ccc2c(c1)OCO2
inactive: Potency [1] | Potency [2] | Potency [3] | Potency [4] | Potency [5] | Potency [6]

COC(=O)CCCC1=CC2=CC(=O)C(C)(OC(=O)c3cccs3)C(=O)C2=CN1Cc1ccco1 (configuration not stated)
inactive: Potency [1] | Potency [2] | Potency [3] | Potency [4] | Potency [5] | Potency [6]

COC(=O)[C@H]1O[C@@H](c2cc(OC)c(C)c(OC)c2O)[C@H](C)[C@@H](O)[C@@H]1C
inactive: Potency [1] | Potency [2] | Potency [3] | Potency [4] | Potency [5] | Potency [6]

COC(=O)C1=C(C)N(Cc2ccccc2)C(=O)NC1c1cccc(F)c1 (configuration not stated)
inactive: Potency [1] | Potency [2] | Potency [3] | Potency [4] | Potency [5] | Potency [6]

C[C@H]1CC[C@H]2C(=O)NC[C@H](O)CN2[C@H]1c1ccc(Br)cc1
inactive: Potency [1] | Potency [2] | Potency [3] | Potency [4] | Potency [5] | Potency [6]

COC(=O)CCCC1=CC2=CC(=O)C(C)(O)C(=O)C2=CO1 (configuration not stated)
inactive: Potency [1] | Potency [2] | Potency [3] | Potency [4] | Potency [5] | Potency [6]

C[C@H]1CC[C@H]2C(=O)O[C@H](CO)CN2[C@H]1c1ccc(Br)cc1
inactive: Potency [1] | Potency [2] | Potency [3] | Potency [4] | Potency [5] | Potency [6]

C[C@@H](ON=C1[C@H]2CCn3c(=O)n(-c4ccccc4)c(=O)n3[C@@H]2[C@H](O)[C@@H]2O[C@H]12)c1cn([C@@H]2COC[C@@H]2O)nn1
inactive: Potency [1] | Potency [2] | Potency [3] | Potency [4] | Potency [5] | Potency [6]

C=CCOC(=O)N[C@H](c1ccccc1)C(C(C)=O)C(C)=O
inactive: Potency [1] | Potency [2] | Potency [3] | Potency [4] | Potency [5] | Potency [6]

CCOC(=O)CNC(=O)O[C@@H]1C(=O)c2cc(OC)ccc2O[C@H]1c1cccc(OC)c1
inactive: Potency [1] | Potency [2] | Potency [3] | Potency [4] | Potency [5] | Potency [6]

C=C(CCN1C=C(C(C)=O)C(c2ccccc2)NC1=O)c1ccccc1 (configuration not stated)
inactive: Potency [1] | Potency [2] | Potency [3] | Potency [4] | Potency [5] | Potency [6]

COC(=O)[C@@]1(Cc2ccccc2-c2ccco2)C=C[C@H](C)[C@@H](c2ccccc2)N1C(=O)C(F)(F)F
inactive: Potency [1] | Potency [2] | Potency [3] | Potency [4] | Potency [5] | Potency [6]

COCCN1C(=O)N[C@@H](c2cccc(C(F)(F)F)c2)[C@H](C(=O)OC)[C@H]1C
inactive: Potency [1] | Potency [2] | Potency [3] | Potency [4] | Potency [5] | Potency [6]

CCOC(=O)CN1C(=O)[C@]2(OCCC=C[C@@H]2C)c2cc(OC)ccc21
inactive: Potency [1] | Potency [2] | Potency [3] | Potency [4] | Potency [5] | Potency [6]

COc1ccc2c(c1)O[C@@H](c1ccc3c(c1)OCO3)[C@H](OC(=O)N[C@H](C)C1CCCCC1)C2=O
inactive: Potency [1] | Potency [2] | Potency [3] | Potency [4] | Potency [5] | Potency [6]

COC1=C[C@H](C(=O)NCc2ccc(Cl)cc2)C(C)C(c2ccccc2)CC1=O (some centres not stated)
inactive: Potency [1] | Potency [2] | Potency [3] | Potency [4] | Potency [5] | Potency [6]

C=CC1=C2C=C(C3CC3)N(C(CO)CO)C=C2C(=O)C(C)(OC(=O)c2ccco2)C1=O (configuration not stated)
inactive: Potency [1] | Potency [2] | Potency [3] | Potency [4] | Potency [5] | Potency [6]

COC(=O)c1nnc(SC)nc1C(=O)OC
inactive: Potency [1] | Potency [2] | Potency [3] | Potency [4] | Potency [5] | Potency [6]

COC(=O)[C@H](Cc1ccccc1)NC(=O)O[C@H]1C(=O)c2ccc(OC)cc2O[C@@H]1c1ccc2c(c1)OCO2
inactive: Potency [1] | Potency [2] | Potency [3] | Potency [4] | Potency [5] | Potency [6]

COC(=O)c1nnc(N[C@@H](Cc2c[nH]c3ccccc23)C(=O)OC)nc1C(=O)OC
inactive: Potency [1] | Potency [2] | Potency [3] | Potency [4] | Potency [5] | Potency [6]

CC(C)[C@@H](OCc1ccccc1)[C@H](C)C=NOC[C@@H](O)COCc1ccco1
inactive: Potency [1] | Potency [2] | Potency [3] | Potency [4] | Potency [5] | Potency [6]

COC(=O)C1=C(C(=O)OC)[C@@H]2N(C)c3ccccc3[C@@]23C[C@@H](CO)N(C(=O)c2ccc(Br)cc2)C3=N1
inactive: Potency [1] | Potency [2] | Potency [3] | Potency [4] | Potency [5] | Potency [6]

CCCCS(=O)(=O)N1C2=NC3=C(C(=O)N(CCOC)C3=O)C3N(C)c4ccccc4[C@]23C[C@H]1CO (some centres not stated)
inactive: Potency [1] | Potency [2] | Potency [3] | Potency [4] | Potency [5] | Potency [6]

CCN1C(=NCCOC)N[C@@H](c2ccccc2)[C@H](C(=O)OC)[C@H]1C
inactive: Potency [1] | Potency [2] | Potency [3] | Potency [4] | Potency [5] | Potency [6]

COC(=O)C1=C(C(=O)OC)[C@@H]2N(C)c3ccc(OC)cc3[C@@]23C[C@@H](C(=O)OC)N(C(=O)c2ccco2)C3=N1
inactive: activity, negative = inhibition [1] -1.01% [at 1.12 µM] | Potency [2] | Potency [3] | Potency [4] | Potency [5] | Potency [6]

CCN1C(=NCc2ccccc2)N[C@@H](c2ccccc2)[C@H](C(=O)OC)[C@H]1C
inactive: Potency [1] | Potency [2] | Potency [3] | Potency [4] | Potency [5] | Potency [6]

COc1ccc(-c2nc(-c3ccccc3)oc2Nc2ccccc2C)cc1
inactive: Potency [1] | Potency [2] | Potency [3] | Potency [4] | Potency [5] | Potency [6]

COC(=O)C(C(C)=O)[C@@H](NC(=O)OC(C)(C)C)c1ccccc1 (some centres not stated)
inactive: Potency [1] | Potency [2] | Potency [3] | Potency [4] | Potency [5] | Potency [6]

CC(C)C(=O)N[C@H]1CCCN1C(=O)C=Cc1ccccc1
inactive: Potency [1] | Potency [2] | Potency [3] | Potency [4] | Potency [5] | Potency [6]

CCCCCCCc1cc2ccccc2c(=O)o1
inactive: Potency [1] | Potency [2] | Potency [3] | Potency [4] | Potency [5] | Potency [6]

COC(=O)CC=C[C@@H](C)[C@@H](C=NOC[C@@H](O)[C@H]1O[C@@H]2OC(C)(C)O[C@H]2[C@@H]1O)OC
inactive: Potency [1] | Potency [2] | Potency [3] | Potency [4] | Potency [5] | Potency [6]

COC(=O)C1=C(C(=O)OC)[C@@H]2N(Cc3ccccc3)c3ccccc3[C@@]23C[C@@H](C(=O)OC)N(C(=O)c2cc(C)oc2C)C3=N1
inactive: Potency [1] | Potency [2] | Potency [3] | Potency [4] | Potency [5] | Potency [6]

CCCCOC(OCCCC)C(O)CSc1ccc2ccccc2c1 (configuration not stated)
inactive: Potency [1] | Potency [2] | Potency [3] | Potency [4] | Potency [5] | Potency [6]

CC(=O)C1=C(C)N(Cc2ccccc2)C(=O)NC1c1cccs1 (configuration not stated)
inactive: Potency [1] | Potency [2] | Potency [3] | Potency [4] | Potency [5] | Potency [6]

C=CCOC(=O)N[C@H](c1ccc2ccccc2c1)[C@H](C)C=CCC(=O)OC
inactive: Potency [1] | Potency [2] | Potency [3] | Potency [4] | Potency [5] | Potency [6]

COC(=O)N[C@@H](c1ccco1)[C@]1(C(=O)OC)CCCC1=O
inactive: Potency [1] | Potency [2] | Potency [3] | Potency [4] | Potency [5] | Potency [6]

COC(=O)c1c(C(=O)OC)c2c3ccccc3cc(-c3ccccc3)n2c1C(=O)OC
inactive: Potency [1] | Potency [2] | Potency [3] | Potency [4] | Potency [5] | Potency [6]

C=CC[C@@H]1C=C[C@H](ON=C[C@@H](C)[C@H](OCc2ccccc2)C(C)C)[C@H](CO)O1
inactive: Potency [1] | Potency [2] | Potency [3] | Potency [4] | Potency [5] | Potency [6]

CC1(OC(=O)C2CCCC2)C(=O)C=C2C=C(c3ccsc3)N(C(CO)CO)C=C2C1=O (configuration not stated)
inactive: Potency [1] | Potency [2] | Potency [3] | Potency [4] | Potency [5] | Potency [6]

C=C(C(C)=O)C(O)c1cccc(OC)c1 (configuration not stated)
inactive: Potency [1] | Potency [2] | Potency [3] | Potency [4] | Potency [5] | Potency [6]

C=CCCN1C=C(C(=O)OCC)C(c2ccccc2)NC1=O (configuration not stated)
inactive: Potency [1] | Potency [2] | Potency [3] | Potency [4] | Potency [5] | Potency [6]

CCCCC1=CC2=C(c3ccco3)C(=O)C(C)(OC(=O)c3ccc(OC)cc3)C(=O)C2=CN1Cc1ccc2c(c1)OCO2 (configuration not stated)
inactive: activity, negative = inhibition [1] 4.29% [at 1.12 µM] | Potency [2] | Potency [3] | Potency [4] | Potency [5] | Potency [6]

C=CCC(Nc1ccc(OC)cc1)C(=O)OCC (configuration not stated)
inactive: Potency [1] | Potency [2] | Potency [3] | Potency [4] | Potency [5] | Potency [6]
